± gives the standard deviation of the averaged measurements. In all, about 25,000 sequences were measured (“ln(normalized median fluorescence intensity)”: median about 10, highest 2% from about 12 on). The entries come from a sample that favours the highest values as a whole.
test system: PfAP2-G AP2 domain (GST-tagged); assay: gcPBM binding intensity (ln(normalized median fluorescence intensity)); higher = stronger DNA binding
Summary of the method: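 Using an Agilent 4 × 180k array, primer-extended double-stranded 36-bp intergenic genomic probes and negative controls were exposed for 1 h to GST-fused P. falciparum DNA-binding domains expressed in E. coli. Binding was carried out in 1× PBS with 1% milk, 0.2 mg/ml BSA, 0.5% salmon testes DNA and 0.03% Triton X-100, and protein was detected with Alexa488 anti-GST antibody and a 488 nm scan. Binding intensity is the highest Masliner-normalised natural-log median intensity across replicate spots of either probe orientation.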

| Sequence | gcPBM binding intensity (ln) |
| --- | --- |
| CTACACACTTATAAATGTACAGGATTTAAGTATATG [XGTACX_site8245] | 10.9 ± 0.49 |
| ATATATATTATATGCACACTAATAAGACTATTTAAA [CACACA_site3554] | 10.1 ± 0.23 |
| TTTTTTTTTTTATGTGCACACAAAAGATGCTTATAT [CACACA_site2347] | 10.6 ± 0.53 |
| TTTATATTTAAAAGGATGCACTACAAATTCTAAATA | 10.3 ± 0.3 |
| TGGTGTTTTTTTTAATGTACTTATAAAATAATACAT [XGTACX_site6574] | 11.4 ± 0.83 |
| ATATCGAAAATTTGGTGTACATTTTTATTTGTTCAA [XGTACX_site3094] | 11.5 ± 0.93 |
| TTTTTTTTTTCTTTTTTTTATTATATTAACGGAATT [GTGCAC_negctrl_site104] | 9.82 ± 0.17 |
| TAACACCAAACTAAATGTACACACATACATAAATAT [XGTACX_site2201] | 11.2 ± 0.79 |
| AATTTTTGTATTTTTAGTACTTAATTTCAAAATAAC [XGTACX_site4234] | 11.2 ± 0.6 |
| TGAAATTTTTATACATGTACAAAATTAAATATAACA [XGTACX_site7324] | 10.8 ± 0.49 |
| ATAATATATTTTTGTAGTACACTTCTGGTAATATCG [XGTACX_site2402] | 11.7 ± 1 |
| AGTATGTAAATGTGCCATATATATATTAAATACATA [CACACA_negctrl_site14] | 10.1 ± 0.23 |
| GTATATATGTATATGTGTACATATATTTTATAATAT [XGTACX_site5703] | 11.3 ± 0.79 |
| TTTATTAAAACAAAATGTACACACATATAATTTAAT [XGTACX_site1637] | 11.2 ± 0.68 |
| ATATATATATATATTTGTACGTATTATGTATTTTTT [XGTACX_site3530] | 11.5 ± 0.98 |
| AAAGAATTTAAATATTGTACGCAATATATAAAAAAA [XGTACX_site7616] | 11.5 ± 0.92 |
| TAGGTGTTAAAAAATACACACACAAAAAAAAAAAAA [CACACA_site7927] | 9.93 ± 0.45 |
| TTATTCATTTCGAAAAGTACAAATTCTGTTTATTAT [XGTACX_site6892] | 11.1 ± 0.71 |
| TATATTTTATATTGGTGTACAATTTTTTTTTTTTTT [XGTACX_site4291] | 11.4 ± 0.91 |

| Sequence | gcPBM binding intensity (ln) |
| --- | --- |
| AATTTACAAAAAAGAAAAAAAAAAAAAAAGATACTT [CACACA_negctrl_site1434] | 9.65 ± 0.071 |
| TTGTTCTATATATATGCATGCACGTATGTTAAATTA [TGCATGCA_site659] | 10.3 ± 0.33 |
| AGATATTAAAACGTTACACACATTTATATATCTTCT [CACACA_site908] | 9.74 ± 0.2 |
| ATTCTACGCACGCGCACACACAACAAAAAAAAAAAA [CACACA_site3538] | 10.8 ± 0.68 |
| AAAAATGTGCACACGCGTACACACAAAAAAAGAAAA [XGTACX_site4097] | 11.5 ± 0.79 |
| TTCTATATTATATATGCATGTGTTATTCTTATTTTC [TGCATGCA_site92] | 9.87 ± 0.057 |
| AAATAAAATTTTTGTTGTACTTATTTTTAGTATACT [XGTACX_site4254] | 11.5 ± 0.81 |
| TTATCACATTATTGCACACACATAAAGAAAAAAATA [CACACA_site2841] | 10.4 ± 0.5 |
| TTTTCAATATATATTTGTACTTTATTTTATGATATT [GTGCAC_negctrl_site732] | 11.2 ± 0.75 |
| ATTTTTTTTTCTTGTACACACTATTTTATAATTTTA [CACACA_site6102] | 11.6 ± 0.93 |
| CTTAAATTGAAATGTTGTACAAAGTAAAAACAATGA [XGTACX_site2123] | 11.2 ± 0.86 |
| TATTTATTTATGTACGCACACAGTTGATATTAATTC [CACACA_site2754] | 11.6 ± 0.96 |
| ATAGTCTTAATGACTACACACCTAACTATGCATGCA [CACACA_site5084] | 9.88 |
| TATAAAATATATATCTGTACGTATTTTATTTTTTAT [XGTACX_site6257] | 11.4 ± 0.88 |
| ATACATAAATTTTGTACACACAAAAAAAAAAAAGCT [CACACA_site1351] | 11.2 ± 0.87 |
| TTTCCTTATTAAAACACACAAATACATTATTTAATC [CACACA_site7080] | 9.875 ± 0.035 |
| TACAGATAAATATACATACATATATATATATATATA [XGTACX_negctrl_site182] | 9.86 ± 0.42 |
| CAAAAAATATATTTTTGTACTTATGTTTTTATTTTG [XGTACX_site5230] | 11.1 ± 0.76 |
| TAAAAGAAATAATATACACACATATATAAAAATAAA [CACACA_site1329] | 9.87 ± 0.085 |

| Sequence | gcPBM binding intensity (ln) |
| --- | --- |
| ATCAAATAATAGCAAACACACAAAAAATAAAAAAAA [CACACA_site4146] | 9.96 ± 0.15 |
| GGGAAAGAACCATATACATGCATATTTACCGTTAAA [TGCATGCA_site519] | 10 ± 0.28 |
| ACATACATACATACATACATACATACATACATACAT [XGTACX_negctrl_site315] | 10.6 ± 0.57 |
| CTTTTTTTTTAAAAATGTACACATTTTTGAAAATAC [XGTACX_site3127] | 11.4 ± 0.84 |
| TTCTTTATTTTTTCTACACACATTATATATTCAAAG [CACACA_site5866] | 10.12 ± 0.099 |
| AATAAAAATAATGAATGTACATATATATATACAATA [XGTACX_site3342] | 10.9 ± 0.4 |
| AAAAAGAAAAAAGAAAGTACAAATATACACATTTTT [XGTACX_site3343] | 10.9 ± 0.54 |
| CTTTTAATTATAAAATGTACTTAAAAATAATAATAC [XGTACX_site635] | 11.1 ± 0.88 |
| GTATATATGTATGTATGTACGTATATAGTTATGTAT [XGTACX_site6769] | 11.6 ± 0.93 |
| TAATAAATAAAATAGAGTACAGGGATTTCATTAAAT [XGTACX_site8979] | 11.4 ± 0.82 |
| ATATATATAATATAGGTGCACTACTTATTTAAAAAA | 10.5 ± 0.36 |
| AACTTTTAGAAGAACACACACATATAGATTATGACC [CACACA_site6256] | 10.2 ± 0.014 |
| TTACACATATTATATATATATAAAAAAAAAAAATAT [CACACA_negctrl_site1684] | 9.82 ± 0.29 |
| ATGTTGTGTATATATACACACATACATATATATATA [CACACA_site8461] | 10.4 ± 0.43 |
| TATTATGTATGTATATGTACGTATCTTATTTTATTT [XGTACX_site5008] | 11.3 ± 0.76 |
| CTTTTGCCCAAAAAGGTACACACCACAAAGTACATA [CACACA_site8169] | 11.9 ± 1.2 |
| ATAATACCATTAATTTGTACATATATATTATATATA [XGTACX_site4345] | 10.9 ± 0.49 |
| AAAAAAAATTTTATCTGTACACATTTTTTTCTTTTT [XGTACX_site4229] | 11.6 ± 0.74 |
| GACATTTCTTGGGATACATGCATGTCCCAGAACAAA [TGCATGCA_site271] | 10.6 ± 0.4 |

From the supplement of paper PMC11417369
